Values joined by “and” are separate entries in the source; they are usually repeats but may differ in a detail not shown here. Identical values can stand only once. Inconclusive results are not listed. Active and inactive are the calls of the source. Unless noted, the call rests on the fitted dose curve; in most records, active means well fitted curve in the direction sought with a large enough effect; inconclusive means small, poorly fitted or top-dose-only effect, or another doubt; inactive means no such curve, though single readings can be large; an effect the other way counts as inactive or inconclusive.
Tests used:
[1] = Cell Viability - LYMP2-015 (AID 971);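 further: 0% = DMSO only and full effect = 92 µM tetraoctylammonium bromide; nearly all actives have a fitted effect of over 55% in size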
Outline: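 Luminescent ATP read-out (CellTiter-Glo) served as the viability measure after lymphoblastoid cells were exposed to compounds for 24 hours at 37 C. Concentration-response data were fitted with the Hill equation to give AC50.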

[2] = Cell Viability - LYMP2-017 (AID 972); further: series mostly up to about 92 µM; on the % scale 0 is the no-effect control and ±100 the full control effect; nearly all actives have a fitted effect of over 55% in size
Outline: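 2500 cells/well, 5 h 37 C; cpd 24 h 37 C in complete medium; CellTiter-Glo, 30 min RT; luminescence (ATP). AC50 via Hill fit, qHTS.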

[3] = Cell Viability - LYMP2-019 (AID 973);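 further: 0% = DMSO alone and full effect = 92 µM tetraoctylammonium bromide; nearly all actives have a fitted effect of over 55% in size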
Outline: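 Luminescent ATP read-out (CellTiter-Glo, 30 min room temperature) served as the viability measure after 24 hr treatment of lymphoblastoid cells at 37 C. Concentration-response data were fitted to the Hill equation for AC50.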

[4] = Cell Viability - LYMP2-021 (AID 974);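 further: compound exposure lasts 24 hours at 37 °C; on the % scale 0 is the no-effect control and ±100 the full control effect; nearly all actives have a fitted effect of over 55% in size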
Outline: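 Plate 2500 lymphoblastoid cells per well and incubate 5 hr at 37 C. Add compounds over a concentration range and incubate 24 hr at 37 C. Add CellTiter-Glo, wait 30 min at room temperature, read luminescence.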

[5] = Cell Viability - LYMP2-023 (AID 975)
Outline: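 2500 cells/well, 5 hr 37 C; cpd 24 hr 37 C; CellTiter-Glo, 30 min RT; luminescence. qHTS conc-response, Hill fit -> AC50. Pos ctrl tetraoctylammonium bromide.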

[6] = Cell Viability - LYMP2-025 (AID 976);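 further: series mostly up to about 92 µM; plate controls were DMSO only for no effect and tetraoctylammonium bromide control for full effect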
Outline: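 Seed 2500 LYMP2-025 cells/well; 5 hr at 37 C; add compound; 24 hr at 37 C; add CellTiter-Glo; 30 min RT; read luminescence. AC50 from Hill-modelled concentration-response.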

[7] = Cell Viability - LYMP2-002 (AID 977);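 further: series mostly up to about 92 µM; plate controls were DMSO only for no effect and 92 µM tetraoctylammonium bromide for full effect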
Outline: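 Luminescent ATP readout (CellTiter-Glo, 30 min room temperature) after 24 h compound exposure at 37 C of a human lymphoblastoid line, 2500 cells/well. AC50 values derived by standard Hill fitting of qHTS concentration-response data.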

[8] = Cell Viability - LYMP2-006 (AID 978); further: series mostly up to about 92 µM; on the % scale 0 is the no-effect control and ±100 the full control effect; nearly all actives have a fitted effect of over 60% in size
Outline: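 Potency values are Hill-fit AC50s for decreases in intracellular ATP (CellTiter-Glo luminescence). LYMP2-006 lymphoblastoid cells, 2500 per well, were exposed to compound in complete culture medium for 24 hr at 37 C.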

[9] = Cell Viability - LYMP2-007 (AID 979);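 further: cells exposed to compound for 24 h before reading; 0% = DMSO only and the negative end = 92 µM tetraoctylammonium bromide; nearly all actives have a fitted effect of over 60% in size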
Outline: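 Luminescent ATP signal (CellTiter-Glo) serves as the viability read-out after 24 hr compound treatment of lymphoblastoid cells in complete medium at 37 C. Concentration-response data were fitted to the Hill equation to give AC50 values.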

[10] = Cell Viability - LYMP2-008 (AID 980); further: on the % scale 0 is the no-effect control and ±100 the full control effect; nearly all actives have a fitted effect of over 60% in size
Outline: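 qHTS, human lymphoblastoid line, 2500 cells/well; 5 hr preincubation, 24 hr compound, 37 C. CellTiter-Glo ATP luminescence. AC50 via Hill equation. Tetraoctylammonium bromide positive control.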

[11] = Cell Viability - LYMP2-010 (AID 981)
Outline: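 Luminescent ATP signal (CellTiter-Glo) served as the viability read-out. Cells of the human lymphoblastoid line were treated with compound over a concentration range for 24 hours at 37 C, and AC50 values came from Hill-equation modeling.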

[12] = Cell Viability - LYMP2-012 (AID 982)
[13] = Cell Viability - LYMP2-014 (AID 983);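 further: series mostly up to about 92 µM; plate controls were DMSO only for no effect and 92 µM tetraoctylammonium bromide for full effect; nearly all actives have a fitted effect of over 50% in size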
Outline: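 Luminescent ATP signal (CellTiter-Glo, 30 min at room temperature) serves as the viability read-out after 24 hr compound exposure at 37 C. Cells were seeded at 2500 per well and settled 5 hr beforehand.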

[14] = Cell Viability - LYMP2-016 (AID 984)
Outline: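 Cytotoxicity was scored by luminescent ATP content (CellTiter-Glo) after 24 h compound exposure at 37 C of a human lymphoblastoid line at 2500 cells/well. Concentration-response data were fitted to the Hill equation for AC50.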

[15] = Cell Viability - LYMP2-018 (AID 985);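 further: plate controls were DMSO only for no effect and tetraoctylammonium bromide at 92 µM for full effect; nearly all actives have a fitted effect of over 50% in size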
Outline: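 Luminescent ATP signal (CellTiter-Glo, read after 30 min at room temperature) reports viable cells after 24 hr compound treatment at 37 C. Concentration-response data were fitted to the standard Hill equation for AC50.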

[16] = Cell Viability - LYMP2-020 (AID 986)
Outline: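 Luminescent ATP signal (CellTiter-Glo, 30 min at room temperature) is the read-out after 24 h compound treatment of lymphoblastoid cells at 37 C. AC50 values come from Hill-equation fits across concentrations.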

[17] = Cell Viability - LYMP2-022 (AID 987)
Outline: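 qHTS: human lymphoblastoid cells 2500/well; 5 hr 37 C; cpd added; 24 hr 37 C; CellTiter-Glo, 30 min RT; luminescence. AC50 via Hill fit; tetraoctylammonium bromide positive ctrl.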

[18] = Cell Viability - LYMP2-024 (AID 988);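 further: plate controls were DMSO only for no effect and 92 µM tetraoctylammonium bromide for full effect; nearly all actives have a fitted effect of over 60% in size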
Outline: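 Steps: seed 2500 cells/well, 5 hr 37 C; add compound, 24 hr 37 C; add CellTiter-Glo, 30 min room temperature; read luminescence. AC50 derived by Hill modelling of concentration-dependent ATP loss.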

[19] = Cell Viability - LYMP2-026 (AID 989); further: on the % scale 0 is the no-effect control and ±100 the full control effect; nearly all actives have a fitted effect of over 50% in size
Outline: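 Luminescent ATP signal (CellTiter-Glo, 30 min room temperature) measures viable lymphoblastoid cells after 24 hr compound treatment at 37 C. Decreased ATP reflects acute toxicity; AC50 values come from Hill-equation modeling.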

[20] = Cell Viability - LYMP1-002 - Assay at 24 hr (AID 993); further: on the % scale 0 is the no-effect control and ±100 the full control effect
Outline: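 Cells plated 2500/well, 5 hr 37 C; compounds added, 24 hr 37 C; CellTiter-Glo added, 30 min RT; luminescence read. Tetraoctylammonium bromide positive control. Hill-equation AC50.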

[21] = Cell Viability - LYMP1-002 - Assay at 40 hr (AID 994)
Outline: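 Luminescent ATP signal served as the viability readout, with decreases taken as toxicity. Cells were treated with compounds across a concentration range for 40 hours at 37 C, and AC50 values came from standard Hill modeling.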

[22] = biological target: Estrogen receptor (Homo sapiens) (UniProt P03372); experiment: qHTS assay for small molecule antagonists of estrogen receptor alpha signaling (AID 588513; active means well fitted curve in the direction sought with a large enough effect in the signal ratio, with a control signal flat, not every such curve was filed as active; the % refers to the signal ratio; further: on the % scale 0 is the no-effect control and ±100 the full control effect)
Chain of Estrogen receptor (Homo sapiens) (P03372 whole entry, looked up): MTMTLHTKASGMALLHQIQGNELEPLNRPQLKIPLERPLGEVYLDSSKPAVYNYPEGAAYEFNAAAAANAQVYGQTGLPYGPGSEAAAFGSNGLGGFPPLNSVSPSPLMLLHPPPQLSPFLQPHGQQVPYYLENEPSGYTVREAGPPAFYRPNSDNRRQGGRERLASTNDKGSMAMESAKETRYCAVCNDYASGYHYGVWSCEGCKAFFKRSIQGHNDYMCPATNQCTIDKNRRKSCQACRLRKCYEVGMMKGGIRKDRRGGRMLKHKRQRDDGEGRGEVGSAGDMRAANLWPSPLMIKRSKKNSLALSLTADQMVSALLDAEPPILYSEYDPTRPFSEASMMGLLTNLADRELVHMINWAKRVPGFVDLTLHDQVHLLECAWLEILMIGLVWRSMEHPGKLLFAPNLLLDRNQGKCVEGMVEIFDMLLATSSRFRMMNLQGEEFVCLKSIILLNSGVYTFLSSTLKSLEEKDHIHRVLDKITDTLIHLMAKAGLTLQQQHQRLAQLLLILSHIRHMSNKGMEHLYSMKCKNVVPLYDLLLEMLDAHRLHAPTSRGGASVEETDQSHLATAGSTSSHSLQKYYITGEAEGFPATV
Outline: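 Antagonist mode: inhibition of 0.5 nM 17-beta-estradiol-driven beta-lactamase reporter in HEK 293 ER-alpha-UAS-bla cells, 18 h at 37C, CCF4 readout after 2 h at RT. Normalised to estradiol and DMSO; titration fitted to Hill.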

[23] = biological target: Bile acid receptor (Homo sapiens) (UniProt Q96RI1); experiment: qHTS assay for small molecule agonists of farnesoid X receptor signaling (AID 588527; calls by dose curve; further: potency means the concentration at half of the fitted maximal effect); settings: HEK293T FXR-UAS-bla, beta-lactamase ratio, 16 h; activation: stronger effect = higher value
Chain of Bile acid receptor (Homo sapiens) (Q96RI1 whole entry, looked up): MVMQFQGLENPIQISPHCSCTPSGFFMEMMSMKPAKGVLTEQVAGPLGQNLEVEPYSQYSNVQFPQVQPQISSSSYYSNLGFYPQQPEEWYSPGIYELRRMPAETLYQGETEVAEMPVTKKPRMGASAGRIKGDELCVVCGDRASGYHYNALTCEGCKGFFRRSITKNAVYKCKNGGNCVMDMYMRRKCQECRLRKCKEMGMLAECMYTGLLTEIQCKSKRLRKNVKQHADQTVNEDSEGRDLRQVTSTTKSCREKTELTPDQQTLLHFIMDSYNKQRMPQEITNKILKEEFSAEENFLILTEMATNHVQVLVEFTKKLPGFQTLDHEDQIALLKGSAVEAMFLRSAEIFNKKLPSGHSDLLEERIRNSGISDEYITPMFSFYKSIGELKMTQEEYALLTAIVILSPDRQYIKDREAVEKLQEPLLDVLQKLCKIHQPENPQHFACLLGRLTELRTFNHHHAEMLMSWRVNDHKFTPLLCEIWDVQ
Outline: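 Read-out: beta-lactamase reporter fluorescence with CCF4 substrate in GeneBLAzer FXR-UAS-bla HEK293T cells, after 16 h compound exposure at 37 C. Response scaled between DMSO basal (0%) and chenodeoxycholic acid at 100 uM (100%).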

[24] = qHTS assay for small molecule agonists of retinoid X receptor alpha signaling (AID 588544; calls by dose curve; further: potency means the concentration at half of the fitted maximal effect); settings: HEK293T RXRa-UAS-bla, beta-lactamase reporter, 18 h; 530 nm emission
[25] = biological target: Retinoic acid receptor RXR-alpha (Homo sapiens) (UniProt P19793); experiment: as above
Chain of Retinoic acid receptor RXR-alpha (Homo sapiens) (P19793 whole entry, looked up): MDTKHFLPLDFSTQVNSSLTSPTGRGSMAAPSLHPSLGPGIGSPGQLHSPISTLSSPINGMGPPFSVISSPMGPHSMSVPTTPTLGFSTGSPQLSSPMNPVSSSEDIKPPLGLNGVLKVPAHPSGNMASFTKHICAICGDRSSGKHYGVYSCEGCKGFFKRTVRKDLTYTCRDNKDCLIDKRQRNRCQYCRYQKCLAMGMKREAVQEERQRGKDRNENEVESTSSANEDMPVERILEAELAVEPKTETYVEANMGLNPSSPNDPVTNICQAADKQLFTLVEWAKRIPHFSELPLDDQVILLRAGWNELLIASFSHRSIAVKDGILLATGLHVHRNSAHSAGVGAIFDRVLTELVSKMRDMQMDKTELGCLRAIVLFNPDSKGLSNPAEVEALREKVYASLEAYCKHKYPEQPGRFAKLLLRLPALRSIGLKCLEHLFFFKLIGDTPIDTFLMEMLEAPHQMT

[26] = biological target: Voltage-gated inwardly rectifying potassium channel KCNH2 (Homo sapiens) (UniProt Q12809); experiment: qHTS Assay for Small Molecule Inhibitors of the Human hERG Channel Activity (AID 588834);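 further: top concentration of the series differs between compounds; on the % scale 0 is the no-effect control and ±100 the full control effect; lower thallium flux fluorescence means stronger hERG block; nearly all actives have a fitted effect of over 50% in size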
Chain of Voltage-gated inwardly rectifying potassium channel KCNH2 (Homo sapiens) (Q12809 whole entry, looked up): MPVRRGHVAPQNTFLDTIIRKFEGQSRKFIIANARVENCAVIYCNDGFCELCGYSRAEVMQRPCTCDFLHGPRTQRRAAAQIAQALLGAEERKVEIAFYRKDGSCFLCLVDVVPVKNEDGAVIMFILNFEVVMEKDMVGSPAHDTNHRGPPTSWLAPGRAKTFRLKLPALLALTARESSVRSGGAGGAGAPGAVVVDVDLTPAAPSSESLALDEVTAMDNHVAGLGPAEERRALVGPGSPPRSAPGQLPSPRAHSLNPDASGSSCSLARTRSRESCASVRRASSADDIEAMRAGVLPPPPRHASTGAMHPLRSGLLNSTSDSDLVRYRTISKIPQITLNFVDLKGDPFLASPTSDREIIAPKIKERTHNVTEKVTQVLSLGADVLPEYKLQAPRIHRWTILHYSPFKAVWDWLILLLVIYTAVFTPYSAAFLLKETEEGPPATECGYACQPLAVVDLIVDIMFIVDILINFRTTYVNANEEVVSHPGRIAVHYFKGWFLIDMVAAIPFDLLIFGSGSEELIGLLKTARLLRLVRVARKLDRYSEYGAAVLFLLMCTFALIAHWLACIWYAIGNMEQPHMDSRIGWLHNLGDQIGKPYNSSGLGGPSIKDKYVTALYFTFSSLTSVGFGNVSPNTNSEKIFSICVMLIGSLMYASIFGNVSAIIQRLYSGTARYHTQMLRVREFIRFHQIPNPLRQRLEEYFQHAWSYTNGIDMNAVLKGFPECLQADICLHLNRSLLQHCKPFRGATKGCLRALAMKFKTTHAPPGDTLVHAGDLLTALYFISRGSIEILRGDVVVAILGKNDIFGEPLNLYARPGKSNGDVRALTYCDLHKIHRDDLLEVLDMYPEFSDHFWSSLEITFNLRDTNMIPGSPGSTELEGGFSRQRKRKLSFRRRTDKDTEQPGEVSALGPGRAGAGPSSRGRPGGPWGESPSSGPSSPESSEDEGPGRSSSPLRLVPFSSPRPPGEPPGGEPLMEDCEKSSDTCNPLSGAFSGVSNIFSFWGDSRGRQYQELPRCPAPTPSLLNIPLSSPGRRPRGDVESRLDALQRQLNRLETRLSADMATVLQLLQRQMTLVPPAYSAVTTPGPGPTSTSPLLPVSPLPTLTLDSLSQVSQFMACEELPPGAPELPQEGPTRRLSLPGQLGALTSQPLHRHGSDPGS
Outline: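 Kinetic FDSS fluorescence; U2OS + hERG BacMam (~100 virus particles/cell); FluxOR Tl+ flux; ~10 min cpd; AC50 (Hill).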

[27] = qHTS assay for small molecule agonists of the antioxidant response element (ARE) signaling pathway (AID 651741; active means well fitted activation curve with a large enough effect in the signal ratio; the % refers to the signal ratio; further: potency means the concentration at half of the fitted maximal effect)
Outline: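 Compounds in DMSO are pinned onto HepG2 ARE-bla cells (2,000/well) that were preincubated 5 h; plates stay 16 h at 37 C, then beta-lactamase activity is detected with LiveBLAzer B/G substrate by fluorescence.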

[28] = qHTS assay for small molecule activators of the p53 signaling pathway (AID 651743; active means well fitted activation curve with a large enough effect in the signal ratio, not every such curve was filed as active; the % refers to the signal ratio; further: potency means the concentration at half of the fitted maximal effect); settings: HCT-116 p53RE-bla, beta-lactamase FRET ratio, 16 h; activation: stronger effect = higher value
Outline: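 Cell-based beta-lactamase reporter (p53 response elements, HCT-116 background). After a 5-hour preincubation, cells received compound for 16 hours at 37 C; substrate development ran 2 hours at room temperature.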

[29] = qHTS assay for small molecule activators of the nuclear factor-kappa B (NF-kB) signaling pathway (AID 651749; active means well fitted activation curve with a large enough effect in the signal ratio; the % refers to the signal ratio; further: potency means the concentration at half of the fitted maximal effect); settings: NF-kB-bla ME-180 cells, beta-lactamase FRET ratio, 16 h; activation: stronger effect = higher value
Outline: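 Screening used 2,000 ME-180 reporter cells per well exposed to pinned compound (23 nL) or DMSO; after 16 hr at 37C, beta-lactamase expression under NF-kB control was assessed through FRET.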

[30] = qHTS assay for small molecule disruptors of the mitochondrial membrane potential - 1 hr assay (AID 651754; calls by dose curve; further: on the % scale 0 is the no-effect control and ±100 the full control effect; nearly all actives have a fitted effect of over 35% in size)
Outline: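 HepG2, 2,000 cells/well, overnight attachment; cpd or DMSO 1 hr, 37C/5% CO2; Mito-MPS dye 30 min, 37C; fluorescence monomer (490/535) and aggregate (540/590).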

[31] = qHTS assay for small molecule disruptors of the mitochondrial membrane potential - 5 hr assay (AID 651755; calls by dose curve; further: potency means the concentration at half of the fitted maximal effect; nearly all actives have a fitted effect of over 40% in size)
Outline: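 HepG2 cells, attached overnight at 37C, were exposed to compound or DMSO for 5 hr at 37C, 5% CO2. Mito-MPS dye was then added for 30 min, and fluorescence read at 490/535 nm (monomers) and 540/590 nm (aggregates).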

[32] = biological target: Tumor necrosis factor (Homo sapiens) (UniProt P01375); experiment: qHTS assay to identify small molecules that stimulate Tumor Necrosis Factor-alpha (TNF-alpha) secretion (AID 651757; active means well fitted curve in the direction sought with a large enough effect in the signal ratio; the % refers to the signal ratio; further: 0% is about no effect)
Chain of Tumor necrosis factor (Homo sapiens) (P01375 whole entry, looked up): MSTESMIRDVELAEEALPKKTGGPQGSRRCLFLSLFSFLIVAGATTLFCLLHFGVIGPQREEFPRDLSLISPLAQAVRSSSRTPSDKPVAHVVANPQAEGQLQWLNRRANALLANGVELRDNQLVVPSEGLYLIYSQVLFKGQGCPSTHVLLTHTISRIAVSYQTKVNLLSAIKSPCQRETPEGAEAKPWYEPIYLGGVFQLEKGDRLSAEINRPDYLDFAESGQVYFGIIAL
Outline: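 Read-out is HTRF, a TR-FRET sandwich of cryptate- and XL665-labeled anti-TNF-alpha antibodies detecting cytokine secreted by THP-1 cells. Cells had been incubated with test compounds at 37 C for 17 hrs beforehand.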

[33] = qHTS assay for environmental chemicals that activate the Aryl hydrocarbon Receptor (AhR) signaling pathway (AID 651777); settings: 1A2-DRE human hepatoma cells, luciferase, 24 h; activation: stronger effect = higher value; further: potency means the concentration at half of the fitted maximal effect; nearly all actives have a fitted effect of over 15% in size
Outline: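 Human hepatoma 1A2-DRE cells, stably carrying a dioxin response element and CYP1A2 promoter driving luciferase, were exposed to compounds for 24 hr at 37 C and 5% CO2. Luciferase signal was then read after 30 min One-Glo at room temperature.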

[34] = biological target: Peroxisome proliferator-activated receptor alpha (Homo sapiens) (UniProt Q07869); experiment: qHTS assay for small molecule agonists of the peroxisome proliferator-activated receptor alpha (PPARalpha) signaling pathway (AID 651778); settings: PathHunter PPARalpha complementation, chemiluminescence, 6 h; max response: stronger effect = higher value; further: % of control where 0% means no effect
Chain of Peroxisome proliferator-activated receptor alpha (Homo sapiens) (Q07869 whole entry, looked up): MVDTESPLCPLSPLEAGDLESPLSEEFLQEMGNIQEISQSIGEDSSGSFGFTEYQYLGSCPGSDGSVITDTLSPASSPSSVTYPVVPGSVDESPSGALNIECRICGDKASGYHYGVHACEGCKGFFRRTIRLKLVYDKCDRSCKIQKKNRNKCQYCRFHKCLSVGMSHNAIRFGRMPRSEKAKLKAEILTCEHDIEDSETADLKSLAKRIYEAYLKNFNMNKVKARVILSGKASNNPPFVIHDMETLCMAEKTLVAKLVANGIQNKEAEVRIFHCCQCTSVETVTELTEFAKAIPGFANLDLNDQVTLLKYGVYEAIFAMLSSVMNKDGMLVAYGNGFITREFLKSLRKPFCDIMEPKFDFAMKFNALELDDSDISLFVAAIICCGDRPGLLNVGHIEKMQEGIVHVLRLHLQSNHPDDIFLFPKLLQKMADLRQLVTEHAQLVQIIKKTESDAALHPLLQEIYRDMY
Outline: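 Cells plated at 2,000/well and held overnight at 37 C, 5% CO2, then compound added by pin tool for 6 hr; after PathHunter detection reagent and 60 min at room temperature, chemiluminescence from enzyme complementation was read.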

[35] = biological target: Nuclear receptor ROR-gamma (Homo sapiens) (UniProt P51449); experiment: qHTS assay for small molecule antagonists of the retinoid-related orphan receptor gamma (ROR-gamma) signaling pathway (AID 651802)
Chain of Nuclear receptor ROR-gamma (Homo sapiens) (P51449 whole entry, looked up): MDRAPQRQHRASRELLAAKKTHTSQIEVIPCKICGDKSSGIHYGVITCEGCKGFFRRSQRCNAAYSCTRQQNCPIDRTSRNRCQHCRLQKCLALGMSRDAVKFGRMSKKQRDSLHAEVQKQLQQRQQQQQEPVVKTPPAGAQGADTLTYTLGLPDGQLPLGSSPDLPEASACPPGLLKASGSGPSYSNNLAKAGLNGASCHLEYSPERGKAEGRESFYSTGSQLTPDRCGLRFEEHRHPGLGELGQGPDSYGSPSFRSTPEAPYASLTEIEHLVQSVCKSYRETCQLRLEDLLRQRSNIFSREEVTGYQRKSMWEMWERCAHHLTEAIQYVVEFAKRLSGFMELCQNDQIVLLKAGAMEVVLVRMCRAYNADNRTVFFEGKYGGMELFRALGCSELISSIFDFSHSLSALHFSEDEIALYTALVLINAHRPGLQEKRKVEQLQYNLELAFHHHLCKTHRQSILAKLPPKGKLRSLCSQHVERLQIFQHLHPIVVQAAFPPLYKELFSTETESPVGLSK
Outline: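 CHO, TET-inducible ROR + RORE-LUC reporter, 1536-well qHTS. Compound pinned, doxycycline added, 16hr 37C/5% CO2. ONE-Glo, 30 min RT, luminescence; signal drop scored as antagonism.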

[36] = qHTS assay for small molecule agonists of the antioxidant response element (ARE) signaling pathway measured by Nrf2-dependant transcriptional activity (AID 720636; active means well fitted curve in the direction sought with a large enough effect in the repeat runs; an effect the other way counts as inactive or inconclusive; further: potency means the concentration at half of the fitted maximal effect)
Outline: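 ARE-luc HepG2 cells carrying an Nrf2-responsive luciferase reporter were plated in medium with 1% dialyzed FBS, left 6 hr at 37 C to attach, then exposed to compound for 16 hr. Luciferase luminescence was read after ONE-Glo addition.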

[37] = qHTS assay for small molecule antagonists of the retinoid-related orphan receptor gamma (ROR-gamma) signaling pathway - cell viability counter screen (AID 720652; active means well fitted curve in the direction sought with a large enough effect in the repeat runs; an effect the other way counts as inactive or inconclusive;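 further: series mostly up to about 92 µM; compound exposure lasted 16 hr before ATP read; on the % scale 0 is the no-effect control and ±100 the full control effect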)
Outline: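 Luminescence from CellTiter-Glo after 30 min at room temperature reported cellular ATP as the cytotoxicity measure. Cells were the CHO reporter line with doxycycline-induced ROR-gamma expression, exposed to compound for 16 hr at 37 C.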

[38] = qHTS assay for small molecule agonists of the antioxidant response element (ARE) signaling pathway measured by Nrf2-dependant transcriptional activity - cell viability counter screen (AID 720653; active means well fitted curve in the direction sought with a large enough effect in the repeat runs; an effect the other way counts as inactive or inconclusive; further: on the % scale 0 is the no-effect control and ±100 the full control effect); settings: ARE-bla HepG2 viability, CellTiter-Glo ATP luminescence, 16 h; max response: stronger effect = lower value
Outline: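 ARE-bla HepG2 cells (2,000/well) rested 5 hrs at 37C/5% CO2, then exposed to compounds in DMSO for 16 hrs. Viability was read in the same wells as intracellular ATP by luminescence, 30 min at room temperature after reagent addition.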

[39] = qHTS assay for cell viability of HEK293 cells (AID 743288); settings: ATP luminescence (CellTiter-Glo), 18 h; max response: stronger effect = lower value
Outline: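 Total intracellular ATP, measured with a luciferase-coupled reagent, indicates the number of viable HEK293 cells. Exposure to test chemicals lasts 18 h at 37 C in 1,536-well format at 2,000 cells/well.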

[40] = biological target: Nuclear receptor subfamily 1 group I member 2 (Rattus norvegicus) (UniProt Q9R1A7); experiment: qHTS assay for small molecule activators of the rat pregnane X receptor (rPXR) signaling pathway (AID 651751; call rule not given here; further: 0% is about no effect); settings: rPXR reporter cells, luciferase (One-Glo), 24 h
Chain of Nuclear receptor subfamily 1 group I member 2 (Rattus norvegicus) (Q9R1A7 whole entry, looked up): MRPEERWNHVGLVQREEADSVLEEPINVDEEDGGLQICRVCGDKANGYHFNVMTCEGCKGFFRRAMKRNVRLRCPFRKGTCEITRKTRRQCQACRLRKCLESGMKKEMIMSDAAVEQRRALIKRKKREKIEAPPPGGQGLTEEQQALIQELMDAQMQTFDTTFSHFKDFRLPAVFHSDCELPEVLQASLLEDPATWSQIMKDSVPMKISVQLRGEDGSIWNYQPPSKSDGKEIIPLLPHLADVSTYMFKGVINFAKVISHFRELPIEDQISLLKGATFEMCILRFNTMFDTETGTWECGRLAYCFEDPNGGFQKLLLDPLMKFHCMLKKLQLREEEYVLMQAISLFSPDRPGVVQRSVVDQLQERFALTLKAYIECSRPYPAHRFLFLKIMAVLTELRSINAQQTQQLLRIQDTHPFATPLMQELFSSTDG

c1ccc2cc3c(cc2c1)-c1cccc2cccc-3c12
21%: max response [24]
inactive: Potency [1] | Potency [2] | Potency [3] | Potency [4] | Potency [5] | Potency [6] | Potency [7] | Potency [8] | Potency [9] | Potency [10] | Potency [11] | Potency [12] | Potency [13] | Potency [14] | Potency [15] | Potency [16] | Potency [17] | Potency [18] | Potency [19] | Potency [20] | Potency [21] | Potency [22] | Potency [26] | Potency [30] | Potency [32] | max response [34] 13.7% and 0.159% | Potency [35] | Potency [37] | max response [38] -11.7% and -17% | max response [39] 4.38% and -18.8% | max response [40] 5.83% and 4.65%
active: Potency [23] 3.16 µM | Potency [25] 2.82 µM | Potency [27] 1.88 µM and 1.93 µM | Potency [28] 6.31 µM and 8.91 µM | Potency [29] 7.08 µM and 4.47 µM | Potency [31] 6.68 µM | Potency [33] 2.82 µM and 2.51 µM | Potency [36] 9.44 µM and 8.63 µM

Source: PubChem BioAssay (NCATS)
